# Test results: PubChem BioAssay (EPA / NIEHS)
# Activity calls are given as the source filed them. The calls were made as follows: active = hit-call score of the fitted dose curve at least 0.9, where 1 is the maximum; inactive = score below 0.9.
# Assay: CCTE_Padilla_ZF_Score.Blood_pooling: CCTE's 144 Hour Post-fertilization zebrafish Assay Score for Blood Pooling, Padilla Lab (AID 2284415)
# Experimental: CCTE_Padilla_ZF_Phenotype_Score is a whole embryo, multiplexed assay using zebrafish ova exposed for 144 hours post fertilization on a 96-well plate.CCTE_Padilla_ZF_Score.Blood_pooling is one of one assay component(s) measured or calculated from the CCTE_Padilla_ZF_Phenotype_Score assay. It is designed to make measurements of zebrafish development as detected with brightfield microscopy of developing zebrafish embryos.Data from the assay component CCTE_Padilla_ZF_Score.Blood_pooling was analyzed into 1 assay endpoints. This assay endpoint, CCTE_Padilla_ZF_Score.Blood_pooling, was analyzed in the positive analysis fitting direction relative to DMSO as the negative control and baseline of activity. Using a type of viability reporter, gain-of-signal activity can be used to understand changes in developmentals as they relate to the whole embryo. To generalize the intended target to other relatable targets, this assay endpoint is annotated to the zebrafish development intended target family, where the subfamily is swim bladder morphogenesis.
# Zebrafish husbandry: Wild type adult zebrafish (Danio rerio; undefined outbred stock obtained from Aquatic Research Organisms, Hampton, NH, 03842) were housed in an AAALAC-approved animal facility at 28C with a 14:10 h light: dark cycle (lights on at 08:30 h). Adult fish (2-3 females per male; density = 15-20 adults per tank) were kept in one of several 9-liter (L) flow-through colony tanks (Aquaneering Inc., San Diego, CA). All adults in a colony tank were placed in a 2 L (static) breeding tank (Aquatic Habitats, Apopka, FL) one hour prior to light onset. Typically, adults from two to three colony tanks were mated on the same day. Two hours after light onset the adults were returned to the colony tank. All embryos were gathered from each breeder tank, pooled, and placed in a 28C water bath for 2 h, followed by two washes with 0.06% bleach (v/v) in 10% Hanks' Balanced Salt Solution (13.7 mM NaCl 0.54 mM KCl, 25 uM Na2HPO4, 130 uM CaCl2 100 um MgSO4 and 420 um NaHCO3,), hereafter referred to as Hanks' solution, for 5 min in order to remove any residual bacteria or fungi. Immediately following washing, the embryos were examined, and healthy embryos were separated from dead or unfertilized eggs and moved into fresh Hanks'. Chemical exposures: Zebrafish embryos were exposed in 96-well plates. Between 6- and 8-hours post fertilization (hpf), healthy embryos (with chorions) were transferred, one embryo per well, into 96 well (0.5 mL) microtiter plates (Cell Culture-Treated, Flat-Bottom Microplate 96 well [Corning Costar, Kennebunk, ME; Cat 09-761-145]) filled with 200 uL of Hanks' solution. A random number generator was used to assign the order in which the rows of embryos were plated in 96 well plates each week. After plating, the embryos were dosed with 0.8 uL of the chemical dosing solution then immediately sealed with AlumaSeal II (Excel Scientific Inc, Victorville, CA) to prevent volatilization of the chemicals, and then placed in a leakproof secondary container. These containers were placed in an incubator maintained on a 14:10 h light: dark cycle at 26C for rearing. On 5 dpf, live larvae were gently moved out of the plate with test chemicals and into a new 96 well mesh plate (Millipore Corp., Bedford, MA) with just the Hanks' solution. Once within the mesh well plate, the animals were rinsed with 400 uL of fresh Hanks' three times, and then the plates were covered with a non-adhesive material (Microseal A, BioRad, Hercules, CA), plate lid added, and then plate sides wrapped in Parafilm (PM992, Bermis Company, Neenah, WI), and returned to the incubator. […]
SMILES,outcome,AC50
FC(F)(F)C(F)(F)C(F)(F)C(F)(F)C(F)(F)C(F)(F)I,inactive,–
FC(F)(F)COC(OCC(F)(F)F)OCC(F)(F)F,inactive,–
OCCC(F)(F)C(F)(F)C(F)(F)C(F)(F)F,inactive,–
FC(F)C(F)(F)COCC1CO1 (stereo not given),inactive,–
NCC(F)(F)C(F)(F)C(F)(F)C(F)(F)F,inactive,–
FC(F)=C(F)C(F)(F)C(F)(F)C(F)(F)C(F)(F)C(F)(F)C(F)(F)F,inactive,–
O=C(Cl)C(F)(F)C(F)(F)C(F)(F)C(=O)Cl,inactive,–
C[Si](C)(C)C(F)(F)C(F)(F)C(F)(F)F,inactive,–
OC(O)(C(F)C(O)(O)C(F)(F)F)C(F)(F)F,–,36.6 µM (active)
O=S(=O)(O)CCC(F)(F)C(F)(F)C(F)(F)C(F)(F)C(F)(F)C(F)(F)F,inactive,–
